Assay outcomes (PubChem)
Only a selection was taken, and hits are over-represented in it overall.
ST2 inh – inhibitors of human ST2 (IL1RL1) binding to IL-33 | inhibition, % for hits at 17 µM | Q01638 | AID 1259354 | actives 2.3% (n = 78,000) | AlphaLISA ST2-Fc/biotin-IL-33 interaction, 1 h; in the data active = inhibition above about 30%
Target sequence (Q01638 whole entry, looked up): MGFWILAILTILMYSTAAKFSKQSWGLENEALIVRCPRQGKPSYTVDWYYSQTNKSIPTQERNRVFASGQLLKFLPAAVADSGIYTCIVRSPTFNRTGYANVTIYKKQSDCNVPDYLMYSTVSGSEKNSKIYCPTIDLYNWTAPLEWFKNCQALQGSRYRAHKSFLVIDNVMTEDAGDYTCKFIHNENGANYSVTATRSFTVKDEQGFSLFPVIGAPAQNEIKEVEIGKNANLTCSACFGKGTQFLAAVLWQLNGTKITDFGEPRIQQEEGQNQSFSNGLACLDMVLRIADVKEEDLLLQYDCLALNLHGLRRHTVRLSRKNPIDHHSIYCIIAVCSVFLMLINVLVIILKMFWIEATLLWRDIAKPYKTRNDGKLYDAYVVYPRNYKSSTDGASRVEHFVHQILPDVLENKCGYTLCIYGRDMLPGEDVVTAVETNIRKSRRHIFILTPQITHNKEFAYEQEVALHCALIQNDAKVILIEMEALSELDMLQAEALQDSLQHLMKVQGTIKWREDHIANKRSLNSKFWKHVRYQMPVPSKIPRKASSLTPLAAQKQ
Large screens that a line does not name were inactive; ! = repeats disagree.

CCc1ccccc1NC(=O)c1ccccc1[N+](=O)[O-]	none
NNC(=O)CN1CCN(Cc2ccc3c(c2)OCO3)CC1	none
O=C(CSc1nc2ccccc2s1)Nc1ccccc1	none
CNC(=O)C1CCC(Cn2c(=O)c3sccc3n(CC(=O)Nc3ccccc3C)c2=O)CC1 (stereo not drawn)	none
CCOc1ccccc1NC(=O)c1cc2cc3ccc(OC)cc3nc2o1	none
COc1ccc(CCn2cnc3sc4c(c3c2=N)CCCC4)cc1OC	none
CCOc1ccc(N2C(=O)Nc3ccccc3C2(O)C(=O)NCCCN2CCCCC2)cc1 (stereo not drawn)	none
CC1CCN(c2nc3c(c(=O)n(C)c(=O)n3C)n2Cc2ccccc2Cl)CC1	none
CC1CC(C)CN(C(=O)c2cn(C)c(=O)c3c2c2ccccc2n3C)C1 (stereo not drawn)	none
COc1ccc(/C(N)=N\OC(=O)c2ccc(C)c(C)c2)cc1OC	none
CC1(C)CC(=O)C2=C(C1)Nc1[nH]c(=O)[nH]c(=O)c1C2c1ccccc1 (stereo not drawn)	none
CC1CC(C)CN(C(=O)CSc2cc(=O)n(C)c3cc(Cl)ccc23)C1 (stereo not drawn)	none
Cc1nccnc1N1CCC(n2cc(C(=O)NCC(C)C)nn2)CC1	none
N#Cc1c2c(c(NCCCO)n3c1nc1ccccc13)CCC2	ST2 inh 31%
NS(=O)(=O)c1ccc(Nc2nc(-c3ccccn3)cs2)cc1	none
Cc1ccc(OCC(=O)N2CCN(c3ccccc3)CC2)cc1C	none
CC1(C)[C@@H]2CC[C@]1(CS(=O)(=O)Nc1ccc(Cl)cc1)C(=O)C2	none
Cc1ccc(S(=O)(=O)N2CCN(S(=O)(=O)c3ccccc3)C2)cc1[N+](=O)[O-]	none
O=C1c2ccccc2C(Nc2ccc(Cl)cc2)N1Cc1ccccc1 (stereo not drawn)	none
O=C(c1cc(=O)[nH]c2ccc(F)cc12)N1CC[C@@H](N2CCOCC2)[C@H](O)C1	none
N=C1S/C(=C\c2ccc(O)cc2)C(=O)N1c1ccc(F)cc1	none
O=C(Nc1ccc(F)cc1)c1cc2cc(Cl)cc(Cl)c2oc1=O	none
COc1ccc(/C=C(\C#N)c2nc3ccccc3[nH]2)c(OC)c1	none
Cc1ccc(-n2nc3c(c2NC(=O)c2ccc(F)cc2)CSC3)cc1	none
CCc1ccc(C(=O)NC(C(=O)O)C(C)C)cc1 (stereo not drawn)	none
COc1ccc(-n2nc3ccc(NC(=O)c4ccc(OC)c(Cl)c4)cc3n2)cc1	ST2 inh 33%
Cc1ccccc1C(=O)N1CCN(c2ccc([N+](=O)[O-])c(NC(C)c3ccccc3)c2)CC1 (stereo not drawn)	ST2 inh 38%
COc1ccc(N=Cc2ccc(Oc3ccc([N+](=O)[O-])cc3[N+](=O)[O-])c(OC)c2)cc1	ST2 inh 34%
COc1ccc(Nc2cc(C)nc(Nc3ccc(NC(=O)c4ccc(F)cc4)cc3)n2)cc1	none
CCCCOC(=O)C1=C(C)Nc2ncnn2C1c1ccc(OC)cc1 (stereo not drawn)	none
COc1ccc(-c2nc3c4c5c(sc4ncn3n2)CCCCC5)cc1OC	none
C[C@H](CC[C@@]1(O)O[C@H]2CC3C4CCC5C[C@@H](OC6OC(CO)C(O[C@@H]7O[C@@H](C)[C@H](O)[C@@H](O)[C@H]7O)C(O)C6OC6OC(CO)C(O)C(O)C6O)CC[C@]5(C)C4CC[C@]3(C)[C@H]2[C@@H]1C)CO[C@@H]1O[C@H](CO)[C@@H](O)[C@H](O)[C@H]1O (stereo partly drawn)	none
COc1ccccc1N1CCN([C@@H]2[C@H](O)[C@H](CO)O[C@@H]2CNS(=O)(=O)c2cccs2)CC1	none
CN1CCN(c2nc3c(c(=O)n(C)c(=O)n3C)n2CCSc2nc3ccccc3o2)CC1	none
CCOc1ccc(-n2c(C)nc3c(cnn3-c3ccc(C)c(C)c3)c2=O)cc1	none
CCCCC1C=CCN1C(=O)c1cnc(C(C)C)[nH]c1=O (stereo not drawn)	none
CS(=O)(=O)c1ncc(CN2CCCCC2c2nccs2)n1CCCc1ccccc1 (stereo not drawn)	none
Cc1ccc(O)c(N=Cc2cccc([N+](=O)[O-])c2O)c1	none
CC1CCN(Cc2cc([N+](=O)[O-])c(O)c3ncccc23)CC1	none
COc1cc([N+](=O)[O-])cc(CN2CCN(c3ccccc3F)CC2)c1O	none
Cc1cc2n(c1)CCn1c(C)ccc1-2	ST2 inh 63.0%
O=C(NC1CCN(Cc2ccccc2)CC1)c1cccn2c(=O)c3c4c(sc3nc12)CCCC4	none
O=C(c1ccc(F)c(F)c1)N1CCCC(N2CCN(c3cccc(Cl)c3)CC2)C1 (stereo not drawn)	none
CCOc1ccc(-n2c(SCC(=O)N3CCc4ccccc43)nc3c(c2=O)SCC3)cc1	none
COc1ccc(Br)cc1C=Nc1c(-c2ccco2)nc2ccccn12	ST2 inh 30.0%
Cc1c(NC(=O)C(C)Oc2ccc(F)cc2)c(=O)n(-c2ccccc2)n1C (stereo not drawn)	none
COc1ccc(-c2ccc3c(c2)C(=O)N2CC[C@H](NC(=O)CCC(=O)O)[C@H]2C(=O)N3)cc1	ST2 inh 46%
O=C(O)c1cccc(NC(=O)c2cccc(Br)c2)c1	none
CCOc1ccc(C2C(C(=O)OC3CCCC3)=C(C)NC3=C2C(=O)C(C(=O)OC)C(C)C3)cc1 (stereo not drawn)	none
COc1ccc2cc3cc(C(=O)Nc4cccc(Cl)c4)oc3nc2c1	ST2 inh 36%
O=C(CSc1nc2c(c(=O)n1-c1ccc(Cl)cc1)SCC2)NC1CCCCC1	none
CC(C)Oc1ccc(C(=O)N(c2ccc(F)cc2)C2C=CS(=O)(=O)C2)cc1 (stereo not drawn)	none
COc1ccc(-c2nc(S(=O)(=O)c3ccc(Cl)cc3)c(NCc3ccco3)o2)cc1	none
O=[N+]([O-])c1cccc(-c2noc([C@@H]3C[C@@H](O)CN3Cc3cccs3)n2)c1	ST2 inh 61%
CCC(=O)Nc1ccc(-c2csc(N)n2)cc1	none
CC(C)(C)c1ccc(-c2cc(C[C@H]3CNCC[C@H]3CC(=O)NCc3ccccc3)no2)cc1	none
COc1ccc(CCN2C(=O)O[C@@H]3CN(c4cnccn4)C[C@@H]32)cc1	none
CCN(CC)S(=O)(=O)c1ccc(C(=O)N(c2cc(C)cc(C)c2)C2C=CS(=O)(=O)C2)cc1 (stereo not drawn)	none
COc1ccc(-n2ncc3c(Nc4ccc(Cl)cc4)ncnc32)cc1	none
CN(CCCc1cnn(C)c1)c1nc(-c2cccnc2)nc2c1cnn2C	ST2 inh 30.0%
C[C@@H]1C(=O)O[C@H]2[C@H]1CC[C@@]1(C)Cc3sc(Nc4cccnc4)nc3[C@@H](C)[C@H]21	ST2 inh 36%
Cc1ccc[n+](C2C(c3ccc([N+](=O)[O-])cc3)C(C#N)=C([S-])NC2(O)C2CC2)c1 (stereo not drawn)	ST2 inh 50.0%
C[C@H](C(=O)NCCN1CCOCC1)C1CC[C@@]2(C)Cc3sc(-c4ccccc4)nc3[C@@H](C)[C@@H]2[C@H]1O (stereo partly drawn)	none
COc1ccc(C2=Nn3c(nnc3-c3ccccc3Cl)SC2)cc1	none
CCOc1cc(C(Nc2ccccn2)c2ccc3cccnc3c2O)ccc1O (stereo not drawn)	none
Cc1c(C(=O)NC2CC2)oc2ccc(S(=O)(=O)N3CCCC(C)C3)cc12 (stereo not drawn)	none
O=C(Nc1ccc2oc(-c3ccncc3)nc2c1)c1ccc(-c2ccccc2)o1	ST2 inh 41%
c1ccc(C2=NN3COc4ccccc4C3C2)cc1 (stereo not drawn)	none
O=[N+]([O-])c1ccccc1N1CCN(S(=O)(=O)c2ccc(Cl)c(Cl)c2)CC1	ST2 inh 30%
COc1ccccc1Cc1noc(COc2cccc(C)c2C)n1	none
Oc1oc(-c2ccccc2)nc1C=Nc1cccc(Cl)c1	none
Cc1ccc(C(=O)Nc2ccc(S(=O)(=O)Nc3ncccn3)cc2)o1	none
COc1nc(Oc2ccc(/C=N\O)cc2)nc(N(C)C)n1	none
CCNc1nc2ccccn2c(=O)c1/C=C1\SC(=O)N(CC)C1=O	ST2 inh 30%
